The results in this text go back to PubChem BioAssay (NCATS).

Assay [1] can be described thus: Quantitative highthroughput screen to assess conditional lethalithy of NOMO1 cells grown in RPMI1640 with untreated serum (RPMI+s) (AID 1963876). Further: nearly all actives have a fitted effect of over 35% in size. In outline: (§1)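 Each medium arm—HPLM with 10% dialyzed FBS, or RPMI1640 with 5 mM glucose and 10% untreated or dialyzed FBS—was screened against an 11-point, 3-fold compound titration for 48 h at 37 °C, with CellTiter-Glo luminescence as endpoint.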

Assay [2] is described as follows: Quantitative highthroughput screen to assess conditional lethalithy of NOMO1 cells grown in RPMI1640 with dialyzed fetal bovine serum (RPMI+ds) (AID 1963877). Further: nearly all actives have a fitted effect of over 30% in size. On viability: series mostly up to about 46 µM. In outline: as §1
The nature of assay [3]: Quantitative highthroughput screen to assess conditional lethalithy of NOMO1 cells grown in Human Plasma-Like Medium with dialyzed fetal bovine serum (HPLM+ds) (AID 1963878). Further: nearly all actives have a fitted effect of over 35% in size. The method, boiled down: as §1
Assay [4] is described as follows: Quantitative highthroughput screen to assess conditional lethalithy of P12 Ichikawa cells grown in Human Plasma-Like Medium with dialyzed fetal bovine serum (HPLM+ds) (AID 1963879). Further: nearly all actives have a fitted effect of over 35% in size. On viability: series mostly up to about 46 µM. As to conditions: Potency: viability. In outline:
as §1

Assay [5] in a line: Quantitative highthroughput screen to assess conditional lethalithy of P12 Ichikawa cells grown in RPMI1640 with dialyzed fetal bovine serum (RPMI+ds) (AID 1963880). Further: nearly all actives have a fitted effect of over 35% in size. The following applies: Potency: P12-Ichikawa viability. The method, boiled down: as §1
The nature of assay [6]: Quantitative highthroughput screen to assess conditional lethalithy of P12 Ichikawa cells grown in RPMI1640 with untreated serum (RPMI+s) (AID 1963881). Further: nearly all actives have a fitted effect of over 35% in size. On viability: series mostly up to about 46 µM. The following applies: Potency: viability. The method, boiled down:
as §1

Assay [7] in a line: Quantitative highthroughput screen to assess conditional lethalithy of SEM cells grown in Human Plasma-Like Medium with dialyzed fetal bovine serum (HPLM+ds) (AID 1963882). Further: nearly all actives have a fitted effect of over 35% in size. On viability: series mostly up to about 46 µM. The method, boiled down:
as §1

The nature of assay [8]: Quantitative highthroughput screen to assess conditional lethalithy of SEM cells grown in RPMI1640 with unreated serum (RPMI+s) (AID 1963883). Further: nearly all actives have a fitted effect of over 35% in size. The method, boiled down:
as §1

Assay [9] in a line: Quantitative highthroughput screen to assess conditional lethalithy of SEM cells grown in RPMI1640 with dialyzed fetal bovine serum (RPMI+ds) (AID 1963884). Further: nearly all actives have a fitted effect of over 35% in size. On viability: series mostly up to about 46 µM. The method, boiled down: as §1

Results filed as inconclusive are left out. The source made the active and inactive calls. The call rests on the fitted dose curve; in most records, active means well fitted curve in the direction sought with a large enough effect; inconclusive means small, poorly fitted or top-dose-only effect, or another doubt; inactive means no such curve, though single readings can be large; an effect the other way counts as inactive or inconclusive.
Potency means the concentration at half of the fitted maximal effect.

For the compound `COC(=O)[C@@H]1CC2=CC(=O)CC[C@]2(C)[C@@]23O[C@@H]2C[C@@]2(C)[C@H](CC[C@@]24CCC(=O)O4)[C@@H]13`, the Potency entry in [1], in [2], in assay [3], in assay [4], in assay [5] and in [6] was “inactive” throughout. The Potency result in assay [7], in assay [8] and in assay [9] was “inactive” in each case.

Consider `O=c1ccc2ccc(O)c(O)c2o1`, for which the Potency entry in assay [1], in assay [2] and in [3] was “inactive” throughout.

On to `O=C(C=Cc1ccc(CN(CCO)CCc2c[nH]c3ccccc23)cc1)NO`, for which the Potency was 590 nM (active) in assay [1]; 743 nM (active) in assay [2]; 590 nM (active) in assay [3]; 418 nM (active) in assay [4]; 418 nM (active) in [5]; 332 nM (active) in assay [6]. For the same compound, the Potency is 264 nM (active) in assay [7], 264 nM (active) in assay [8] and 296 nM (active) in [9].

`O=C(NNC(=O)c1ccc(CNS(=O)(=O)c2ccc(F)c(Cl)c2)cc1)c1ccccc1`: the Potency result in assay [1], in assay [2], in [3], in assay [4], in [5] and in assay [6] was “inactive” in each case. Also, the Potency result in assay [7] and in assay [8] was “inactive” in each case.

Regarding `O=C(C=Cc1c(C(=O)O)[nH]c2cc(Cl)cc(Cl)c12)Nc1ccccc1`, the Potency result in [1], in assay [2], in assay [3], in assay [4], in [5] and in assay [6] was “inactive” each time.

With `C[C@@]12C(=O)OC(=O)[C@@]1(C)C1CCC2O1`, the Potency in assay [1] is 8330 nM (active); in assay [2], 7430 nM (active); in [3], 6620 nM (active); in assay [4], 8330 nM (active); in assay [5], 9350 nM (active); in [6], 9350 nM (active). Also, the Potency in assay [7] was 8330 nM (active); in [8], 6620 nM (active); in assay [9], 5260 nM (active).

With `CC[C@H]1CN2CCc3cc(OC)c(OC)cc3[C@H]2C[C@@H]1C[C@@H]1NCCc2cc(OC)c(OC)cc21`, the Potency was 469 nM (active) in assay [1]; 469 nM (active) in [2]; 526 nM (active) in assay [3]; 209 nM (active) in [4]; 418 nM (active) in assay [5]; 235 nM (active) in [6]. For the same compound, the Potency in [7] is 166 nM (active); in assay [8] it was 235 nM (active).

Take `Nc1ncnc2c1ncn2[C@@H]1O[C@H](CO)C[C@@H]1O`: the Potency entry in assay [1], in [2], in [3], in assay [4], in assay [5] and in assay [6] was “inactive” throughout.

Turning to `CN(C)CCc1c[nH]c2ccc(Cn3cncn3)cc12`, the Potency was 1050 nM (active) in assay [1]; 1180 nM (active) in [2]; 833 nM (active) in assay [3]; 1180 nM (active) in [4]; 935 nM (active) in [5]; 1180 nM (active) in assay [6]. Also, the values for the Potency in assay [7], in assay [8] and in assay [9] were 372 nM (active), 132 nM (active) and 264 nM (active), respectively.

For `O=C(C=Cc1ccc(/C=C/C(=O)Nc2ccc(C3=NCCN3)cc2)cc1)Nc1ccc(C2=NCCN2)cc1`, the Potency entry in assay [1], in assay [2], in assay [3], in [4], in [5] and in [6] was “inactive” throughout. Besides, the Potency result in assay [7] is “inactive”.

Turning to `C[C@H](NCc1ccc2c(c1)nc(NC(=O)c1ccc(-c3cn[nH]c3)s1)n2CCc1ccccc1)C(C)(C)C`, the Potency in [1] is 9350 nM (active); in assay [2], 6620 nM (active); in assay [3] it was 5900 nM (active); in [4], 11800 nM (active); in assay [5] it was 11800 nM (active); in assay [6], 9350 nM (active). Moreover, the Potency was 469 nM (active) in assay [7], 526 nM (active) in assay [8] and 74.3 nM (active) in assay [9].

As for `CO[C@H]1C=CC=C(C)C(=O)NC2=CC(=O)C(NCCN(C)C)=C(C[C@@H](C)C[C@H](OC)[C@@H](O)[C@@H](C)C=C(C)[C@@H]1OC(N)=O)C2=O`, the Potency was 743 nM (active) in assay [1]; 662 nM (active) in [2]; 662 nM (active) in [3]; 4690 nM (active) in [4]; 935 nM (active) in [5]; 743 nM (active) in assay [6]. Besides, the Potency is 166 nM (active) in assay [7], 148 nM (active) in assay [8] and 118 nM (active) in [9].

`CC(C)c1onc(-c2c(Cl)cccc2Cl)c1COc1ccc(C=Cc2cccc(C(=O)O)c2)c(Cl)c1`: the Potency entry in assay [1], in assay [2], in [3], in assay [4], in assay [5] and in assay [6] was “inactive” each time. Moreover, the Potency entry in assay [7], in [8] and in [9] was “inactive” each time.

Regarding `CCC=CC[C@H]1C(=O)CC[C@@H]1CC(=O)OC`, the Potency result in assay [1], in assay [2], in [3], in assay [4], in assay [5] and in assay [6] was “inactive” each time.

Turning to `CCOc1ccc(Cc2cc([C@@H]3O[C@H](CO)[C@@H](O)[C@H](O)[C@@H]3O)ccc2Cl)cc1`, the Potency entry in assay [1], in [2], in [3], in assay [4], in [5] and in assay [6] was “inactive” in each case. The Potency result in assay [7], in [8] and in [9] was “inactive” throughout.

With `O=C1Nc2ccc(I)cc2C1=Cc1cc(Br)c(O)c(Br)c1`, the Potency entry in [1], in assay [2], in [3], in assay [4], in [5] and in [6] was “inactive” each time. The Potency result in [7] was “inactive”. The Potency was 16600 nM (active) in [8] and 18700 nM (active) in assay [9].

As to `COc1cccc2c1C(=O)c1c(O)c3c(c(O)c1C2=O)C[C@@](O)(C(=O)CO)C[C@H]3O[C@H]1C[C@H](N)[C@H](O)[C@H](C)O1`, the Potency was 2960 nM (active) in [1]; 2960 nM (active) in assay [2]; 2350 nM (active) in [3]; 1660 nM (active) in assay [4]; 2090 nM (active) in [5]; 1320 nM (active) in assay [6]. The Potency in [7] is 469 nM (active); in [8] it was 418 nM (active); in [9] it was 372 nM (active).
